Test results reported in PubChem BioAssay (NCATS).
Results filed as inconclusive are left out. The source made the active and inactive calls. Calls follow the shape of the dose curve; as a rule, active = well fitted curve in the direction sought with a large enough effect; inconclusive = small, poorly fitted or top-dose-only effect, or another doubt; inactive = no such curve, though single readings can be large; an effect the other way counts as inactive or inconclusive.

Assays:
[1] = molecular target: Phospholipid hydroperoxide glutathione peroxidase GPX4 (Homo sapiens) (UniProt P36969); test: Primary qHTS Assay for Inhibitors of Recombinant Selenoprotein Glutathione Peroxidase 4 (GPX4) (AID 1845192); also: nearly all actives have a fitted effect of over 65% in size; as to activity change, negative = inhibition: series mostly up to about 50 µM; % is scaled to controls: 0 for no effect and ±100 for the full control effect
In short: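 NADPH consumption followed by fluorescence at 340/450 nm, t=0 and after 15 min at room temperature. Reaction started with cumene hydroperoxide (0.5 mM final) after 30 min compound–GPX4 preincubation; final 200 nM GPX4, 100 nM GR, 1 mM GSH, 0.5 mM NADPH.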

[2] = molecular target: Luciferin 4-monooxygenase (Photinus pyralis) (UniProt P08659); test: Primary firefly luciferase (FLuc) qHTS assay for identification of artifact compounds. (AID 1845220); also: nearly all actives have a fitted effect of over 60% in size;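 as to activity change, negative = inhibition: series mostly up to about 54 µM; plate controls were DMSO vehicle for no effect and no enzyme for full effect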
In short: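 Cell-free, 1536-well qHTS. Buffer pH 7.6 with 0.01% Tween-20 and 0.05% BSA; 10 uM D-luciferin, 10 uM ATP; 10 nM P. pyralis luciferase; luminescence after 5 min.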

[3] = Primary fluorescence-based thiol-reactive (MSTI) qHTS assay for identification of artifact compounds. (AID 1845221); also: nearly all actives have a fitted effect of over 65% in size; also: potency is read from the fitted curve at half-maximal effect;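 as to activity change, negative = thiol reactive: series mostly up to about 54 µM; thiol-reactive compounds lower the probe fluorescence signal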
In short: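 In PBS pH 7.4 with 2% DMSO, each compound met 4 uM MSTI for one hour at ambient temperature, shielded from light, before fluorescence detection.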

[4] = system: Nanoluciferase (engineered Oplophorus gracilirostris luciferase); test: Primary Nanoluciferase (NLuc) qHTS assay for identification of artifact compounds. (AID 1845222); also: potency is read from the fitted curve at half-maximal effect;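 as to activity, negative = inhibition: series mostly up to about 54 µM; 0% = DMSO and -100% = no enzyme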
In short: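 Compounds are pinned into diluted (1:55) conditioned medium of NLuc-expressing S16 cells and held 15 min at room temperature protected from light. Nano-Glo substrate follows, and luminescence is read 5 min later.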

[5] = Primary redox qHTS assay for identification of artifact compounds. (AID 1845223);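 also: 0% = DMSO and 100% = reference compound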
In short: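 Redox-cycling detection via DTT (250 uM final) oxidation coupled to Amplex Red (25 uM)/HRP (250 mU/mL) in HBSS. 15 min preincubation plus 30 min after DTT, room temperature. Ex/Em 525/598 nm; 4-parameter Hill fit against DMSO and 10 uM DA3003.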

[6] = molecular target: Glutathione peroxidase 1 (Homo sapiens) (UniProt P07203); test: Primary qHTS Assay for Inhibitors of Recombinant Selenoprotein Glutathione Peroxidase 1 (GPX1) (AID 1845191); also: nearly all actives have a fitted effect of over 65% in size; as to activity, negative = inhibition: % is scaled to controls: 0 for no effect and ±100 for the full control effect
In short: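 NADPH consumption tracked by fluorescence at 340/450 nm between t=0 and t=15 min, room temperature. Final mix: 10 nM GPX1, 100 nM glutathione reductase, 1 mM GSH, 0.5 mM NADPH, 0.5 mM cumene hydroperoxide, 0.01% BSA; 30 min compound–enzyme preincubation.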

Sequence of Glutathione peroxidase 1 (Homo sapiens) (P07203 whole entry, looked up): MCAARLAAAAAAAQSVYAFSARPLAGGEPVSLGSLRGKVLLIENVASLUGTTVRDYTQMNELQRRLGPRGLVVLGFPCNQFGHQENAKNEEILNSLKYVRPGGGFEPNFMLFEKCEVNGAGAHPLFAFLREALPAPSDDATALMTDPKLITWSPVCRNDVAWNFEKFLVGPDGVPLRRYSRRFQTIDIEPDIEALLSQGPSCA
Sequence of Phospholipid hydroperoxide glutathione peroxidase GPX4 (Homo sapiens) (P36969 whole entry, looked up): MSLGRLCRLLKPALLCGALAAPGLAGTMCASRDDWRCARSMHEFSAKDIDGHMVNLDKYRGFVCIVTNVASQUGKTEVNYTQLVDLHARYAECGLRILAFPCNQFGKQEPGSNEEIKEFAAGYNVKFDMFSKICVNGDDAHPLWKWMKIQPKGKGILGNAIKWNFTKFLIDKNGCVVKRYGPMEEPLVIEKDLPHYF

CC1(O)CC(O)C2C(C(=O)O)=COC(OC3OC(CO)C(O)C(O)C3OC(=O)/C=C/c3ccc(O)cc3)C21 (stereo unspecified)
inactive: Potency [1] | Potency [2] | Potency [4]
active: Potency [3] 4.12 µM

C=C1[C@H](OC(C)=O)[C@H]2[C@@H](OC(C)=O)C(C)C[C@]2(OC(C)=O)C(=O)[C@H](C)/C=C/C(C)(C)C(=O)[C@H](OC(=O)C(C)C)[C@H]1OC(C)=O (stereo partly specified)
inactive: Potency [1] | Potency [2] | Potency [3] | Potency [4] | Potency [5]

CSCC1OC(n2cnc3c(=O)[nH]cnc32)C(O)C1O (stereo unspecified)
inactive: Potency [1] | Potency [2] | Potency [3] | Potency [4]

CN1CCCC1Cc1c[nH]c2ccc(CCS(=O)(=O)c3ccccc3)cc12 (stereo unspecified)
inactive: Potency [1] | Potency [2] | Potency [3] | Potency [4] | Potency [5]

C[C@@H]1O[C@@H](OC2C(O[C@H]3[C@H](O[C@H]4CC[C@@]5(C)C(CC[C@]6(C)C5CC=C5C7CC(C)(C)CC(O)[C@]7(C)CC[C@]56C)C4(C)C)O[C@H](C(=O)O)[C@@H](O)[C@@H]3O)OC(CO)C(O)C2O)[C@H](O)[C@H](O)[C@H]1O (stereo partly specified)
inactive: Potency [1] | activity change, negative = inhibition [2] 2.46% [at 11.6 µM] | activity change, negative = thiol reactive [3] 22.1% [at 11.5 µM] | activity, negative = inhibition [4] 0% [at 11.6 µM] | redox activity (% of DA3003) [5] 6.57% [at 11.5 µM]

COC(=O)C1=CO[C@@H](O[C@@H]2O[C@H](CO)[C@@H](O)[C@H](O)[C@H]2O)C2C1CC(O)C2C (stereo partly specified)
inactive: Potency [1] | Potency [2] | Potency [3] | Potency [4] | Potency [5]

Cc1ccccc1N1CCN(S(=O)(=O)C[C@]23CC[C@H](C[C@@H]2NC(=O)[C@@H](N)CCS(C)(=O)=O)C3(C)C)CC1
inactive: Potency [1] | Potency [2] | Potency [3] | Potency [4] | Potency [5]

CC(/C=C/C=C(\C)C(=O)O[C@@H]1O[C@H](CO[C@@H]2O[C@H](CO)[C@@H](O)[C@H](O)[C@H]2O)[C@@H](O)[C@H](O)[C@H]1O)=C\C=C\C=C(C)\C=C\C=C(/C)C(=O)O[C@@H]1C[C@](O)(C(=O)O)C[C@@H](O)[C@H]1OC(=O)/C=C/c1ccc(O)c(O)c1
inactive: Potency [1] | activity change, negative = inhibition [2] -0.112% [at 11.6 µM] | activity, negative = inhibition [4] -29.7% [at 11.6 µM] | redox activity (% of DA3003) [5] -7.98% [at 11.5 µM]
active: Potency [3] 0.45 µM

CC(C)=CC[C@H]1O[C@]2(O)C([C@H]3CCC4[C@@]5(C)CC[C@H](O[C@@H]6O[C@H](CO)[C@H](O)[C@H](O[C@@H]7O[C@H](CO)[C@@H](O)[C@H](O)[C@H]7O)[C@H]6O[C@@H]6O[C@@H](C)[C@H](O)[C@@H](O)[C@H]6O)C(C)(C)C5CC[C@@]4(C)[C@]3(C)[C@H]2O)[C@@]1(C)O (stereo partly specified)
inactive: Potency [6] | activity change, negative = thiol reactive [3] 12.2% [at 11.5 µM] | activity, negative = inhibition [4] -2.88% [at 11.6 µM]

CCc1nnc(NS(=O)(=O)c2ccc(NC(=S)NC(=O)/C=C/c3ccc(F)cc3)cc2)s1
inactive: Potency [1] | Potency [2] | Potency [3] | Potency [4]

CC1(C)[C@H]2C[C@H](C/C=C\CCCC(=O)O)[C@@H](NC(=O)c3csc4ccc(O)cc34)[C@@H]1C2
inactive: Potency [1] | Potency [2] | Potency [3] | Potency [4] | Potency [5]

Cc1sc(C)c(C(=O)NC2(c3ccc(C(=O)O)cc3)CC2)c1Cc1ccc(C(F)(F)F)cc1
inactive: Potency [1] | Potency [2] | Potency [3] | Potency [5]
active: Potency [4] 4.78 µM

Cc1cc(C)c2nc(-c3ccccn3)cc(C(=O)Nc3ccc(S(=O)(=O)Nc4onc(C)c4C)cc3)c2c1
inactive: Potency [6] | Potency [4] | Potency [5]

NC[C@H]1CCC[C@@H](CNC(=O)[C@@H](Cc2c[nH]c3ccccc23)NC(=O)N2CCC3(C=Cc4ccccc43)CC2)C1
inactive: Potency [1] | Potency [2] | Potency [3] | Potency [4] | Potency [5]

CC1(C)C2CC[C@]3(C)C(C(=O)C=C4[C@H]5C[C@@](C)(C(=O)O)CC[C@]5(C)CC[C@]43C)[C@@]2(C)CC[C@@H]1O (stereo partly specified)
inactive: Potency [1] | Potency [2] | Potency [3] | Potency [4] | Potency [5]

COC(=O)C1=COC(OC2OC(CO)C(O)C(O)C2O)C2C(C)CC(=O)C12O (stereo unspecified)
inactive: Potency [6] | Potency [2] | Potency [4] | Potency [5]

C=CC(C)(O)CCC1C(C)(O)CCC2C(C)(C)CCCC21C (stereo unspecified)
inactive: Potency [1] | Potency [2] | Potency [3] | Potency [4] | Potency [5]

Cn1cc(CCn2cnc(-c3cnn(C)c3)c2-c2ccc(C#N)cc2)cn1
inactive: Potency [1] | Potency [2] | Potency [3] | Potency [4]

C[C@@]1(C(=O)O)CCC[C@@]2(C)C3=CC[C@H]4C[C@@]3(CC[C@H]12)CC4(O)CO (stereo partly specified)
inactive: Potency [1] | Potency [2] | Potency [3] | Potency [4] | Potency [5]
